Bioassay records (PubChem BioAssay)
Rab9 promoter act: qHTS Assay for Rab9 Promoter Activators | Huh7 Rab9 promoter-luciferase reporter, luminescence, 24 h | Potency, µM (series often up to 9.22 µM), for inactives: at the highest dose activation, negative = inhibition, hits mostly activators | 320,000 compounds, 2.8% hits | AID 485297, 2010; also: % of control where 0% means no effect; nearly all actives have a fitted effect of over 60% in size
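Luciferase signal after 10 min detection reagent at ambient indicates Rab9 promoter upregulation; stably transfected Huh7 cells were treated 24 h with compound in DMSO at 37 °C, 5% CO2.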
NPC1 prom act: qHTS Assay for NPC1 Promoter Activators | Huh7 NPC1 promoter luciferase reporter, 24 h | Potency, µM (titrated, usually from 9.22 µM), for the others: top-dose activation, usual class: activators | 320,000 compounds, 2.4% hits; also: % of control where 0% means no effect; nearly all actives have a fitted effect of over 60% in size
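Luminescence from an NPC1 promoter-driven luciferase reporter in stably transfected Huh7 cells was measured after 24 h compound treatment at 37 °C, followed by 10 min ambient incubation with luciferase detection reagent.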
ELG1 genotox: qHTS screen for small molecules that induce genotoxicity in human embryonic kidney (HEK293T) cells expressing luciferase-tagged ELG1; 330,000 compounds, 1.3% hits; Potency, µM (top dose mostly 46 µM), without a hit: at the top dose activity change, positive = activation, most hits filed as activators; HEK293T ELG1-luciferase reporter, luminescence, 16 h; also: % of control where 0% means no effect; nearly all actives have a fitted effect of over 60% in size
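After overnight (16 hr) compound treatment at 37 °C, ELG1-luciferase HEK293T cells were lysed with ONE-Glo; luminescence quantified 30 min later at room temperature.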
SMN2 splice up: qHTS Assay for Enhancers of SMN2 Splice Variant Expression. 210,000 compounds, 2.8% hits. HEK293 SMN2-luciferase splicing reporter, luminescence, 30-36 h. Potency, µM (highest dose often 46.1 µM), without a hit: top-dose activity change, positive = activation, actives largely listed as activators; also: % of control where 0% means no effect; nearly all actives have a fitted effect of over 55% in size
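qHTS luciferase splicing reporter: luminescence rises when SMN2 exon 7 is included in transfected HEK293 cells. Compound exposure lasted 30-36 h at 37C, with 4.5 mM final sodium butyrate as control, followed by a ONE-Glo read.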
ELG1 repair inh: qHTS screen for small molecules that inhibit ELG1-dependent DNA repair in human embryonic kidney (HEK293T) cells expressing luciferase-tagged ELG1; HEK293T ELG1-luciferase reporter, luminescence, 16 h; DNA damage induced by 5-fluorouridine; Potency, µM (highest dose often 46.1 µM), for the others: at the highest dose activity change, negative = inhibition, usual class: inhibitors; 330,000 compounds, 2.3% hits; AID 504467, 2011; also: % is scaled to controls: 0 for no effect and ±100 for the full control effect; nearly all actives have a fitted effect of over 55% in size
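Overnight (16 hr) co-exposure of 2,000 cells/well to 5-fluorouridine and compound at 37 °C preceded detection. Luciferase was quantified via ONE-Glo luminescence; loss of signal denotes inhibition.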
FLuc modulator: qHTS profiling assay for firefly luciferase inhibitor/activator using purifed enzyme and Km concentrations of substrates (counterscreen for miR-21 project); Luciferin 4-monooxygenase (Photinus pyralis), P08659; purified FLuc, Km substrates, luminescence inhibition; Potency, µM (highest dose often 57.5 µM), inactives show at the top dose activity change, negative = inhibition, hits mostly inhibitors; 360,000 compounds, 6.9% hits; AID 588342, 2011;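 also: plate controls were vehicle for no effect and reference inhibitor for full effect; nearly all actives have a fitted effect of over 55% in size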
Target sequence (P08659 whole entry, looked up): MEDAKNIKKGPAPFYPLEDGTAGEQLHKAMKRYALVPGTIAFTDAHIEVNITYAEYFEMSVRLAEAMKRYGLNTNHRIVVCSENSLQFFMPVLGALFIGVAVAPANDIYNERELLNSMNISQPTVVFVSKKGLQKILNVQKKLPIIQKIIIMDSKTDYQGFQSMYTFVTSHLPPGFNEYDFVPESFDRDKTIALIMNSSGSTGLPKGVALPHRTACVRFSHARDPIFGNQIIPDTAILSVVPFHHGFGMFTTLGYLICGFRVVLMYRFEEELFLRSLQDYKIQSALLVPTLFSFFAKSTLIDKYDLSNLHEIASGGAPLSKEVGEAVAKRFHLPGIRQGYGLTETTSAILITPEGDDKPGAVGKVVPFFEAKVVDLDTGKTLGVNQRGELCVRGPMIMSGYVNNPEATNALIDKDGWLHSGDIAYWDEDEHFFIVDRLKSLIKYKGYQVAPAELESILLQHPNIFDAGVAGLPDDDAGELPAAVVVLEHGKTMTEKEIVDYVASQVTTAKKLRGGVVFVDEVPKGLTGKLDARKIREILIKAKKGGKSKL
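Purified P. pyralis luciferase, 10 nM final, with Km-level 10 uM D-luciferin and 10 uM ATP in 50 mM Tris acetate pH 7.5, 10 mM Mg acetate, 0.01% Tween-20, 0.05% BSA; 6-point qHTS titration about 60 µM downward; luminescence read.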
The depositor's hits bear a star; ? = inconclusive; · = not tested or not shown. Sampled rows, rich in hits. Any-hit rate of the full collection: about 9.3%. Calls follow the shape of the dose curve; as a rule, active = well fitted curve in the direction sought with a large enough effect; inconclusive = small, poorly fitted or top-dose-only effect, or another doubt; inactive = no such curve, though single readings can be large; an effect the other way counts as inactive or inconclusive. Potency is read from the fitted curve at half-maximal effect.

SMILES	Rab9 promoter act	NPC1 prom act	ELG1 genotox	SMN2 splice up	ELG1 repair inh	FLuc modulator
Cc1nc2c3ccccc3nc(NNC(=O)CCC(=O)N3CCCC(C)C3)n2n1 (configuration not stated)	-1.0%	-4.4%	-2.5%	·	9.8%	-0.7%
O=C(Nc1cccnc1)c1sc2cccc(F)c2c1Cl	?	?	-2.7%	?	?	8.49µM*
COC(=O)[C@H](CCSC)NC(=O)[C@@H](Cc1cnc[nH]1)NC(=O)OCc1ccccc1	0.1%	-2.7%	-2.6%	·	-12.2%	1.7%
CCCc1cc(C(=O)NCCc2ccccc2)no1	2.24µM*	2.24µM*	10.3µM*	12.6µM*	?	21.3µM*
CCN1CCN(C(=O)CSc2cc(=O)n(CC)c3ccccc23)CC1	-1.1%	0.1%	20.6µM*	24.0%	?	-1.5%
O=C(Nc1ccsc1C(=O)O)c1ccccc1	12.1%	5.6%	12.0%	·	?	23.9µM*
COCn1ccnc1C(O)(c1ccc(OC)cc1)c1ccc(OC)cc1	-4.3%	-1.4%	0.2%	10.4%	-12.7%	1.4%
O=C(OCc1ccc(Cl)c(Cl)c1)c1cccnc1Cl	-5.1%	-3.4%	1.7%	·	12.5%	?
COc1ccc2c(c1OC)C(=O)OC2Nc1nc(-c2cc3ccccc3oc2=O)cs1 (configuration not stated)	0.447µM*	0.891µM*	?	2.24µM*	?	8.49µM*
COc1ccc(-n2c(=O)[nH]cc(C(=O)Nc3ccc4c(c3)OCO4)c2=O)cc1OC	3.6%	-1.8%	4.8%	·	2.2%	?
Cc1cc(NS(=O)(=O)c2ccc(NC(=O)COc3ccc(Cl)cc3)cc2)nc(C)n1	·	·	·	-27.7%	·	?
Nc1c(-c2cccc(Cl)c2)cnn1-c1cccc(C(F)(F)F)c1	9.4%	2.3%	-2.6%	-27.0%	0.0%	?
N#CC(c1ccccc1)c1cnccn1 (configuration not stated)	2.4%	6.3%	2.2%	·	14.1%	0.3%
O=C(COc1ccccc1)Nc1ncccn1	8.0%	-4.5%	?	-8.7%	?	-21.4%
CSc1ccc(/C=C/C(=O)NC(=O)c2ccccc2O)cc1	2.51µM*	?	9.2µM*	25.1µM*	?	0.601µM*
O=C(O)c1ccc(N=Nc2c(O)ccc3ncccc23)cc1	-30.2%	-20.4%	-4.2%	·	?	1.69µM*
C(=N\Nc1nncn1/N=C/c1ccco1)/c1ccco1	2.4%	-4.7%	0.1%	·	-5.0%	5.3%
COc1ccc(-c2oc3ncn(CCN4CCOCC4)c(=N)c3c2-c2ccc(OC)cc2)cc1	-9.2%	1.5%	-6.5%	-47.2%	20.6µM*	-0.8%
Cc1ccc(C(=O)Nc2ccc(Cl)cc2C)c(Cl)c1	3.16µM*	0.891µM*	2.91µM*	10µM*	?	1.69µM*
CCOc1ccccc1CN1CCN(CCCc2ccccc2)CC1CCO (configuration not stated)	-2.1%	0.9%	-6.4%	·	-5.2%	1.0%
O=C1C=C(Nc2ccccc2)C(=O)c2ccccc21	1µM*	1.78µM*	7.1%	12.6µM*	?	3.38µM*
N#Cc1cccc(NCC(=O)Nc2ccc3c(c2)OCCO3)c1	0.398µM*	0.631µM*	2.31µM*	12.6µM*	?	6.01µM*
CCOc1cc(/C=N/NC(=O)c2cc(C)n(-c3ccc(F)cc3)c2C)ccc1O	-3.7%	-4.8%	-2.5%	·	?	?
CCOC(=O)C1(Cc2cccc(OC)c2)CCCN(C(=O)c2cc(C)on2)C1 (configuration not stated)	3.16µM*	?	?	·	?	12µM*
CCCCc1nnc(NC(=O)c2oc3ccc(OC)cc3c2C)s1	16.2%	21.1%	8.7%	·	?	-25.0%
SMILES	Rab9 promoter act	NPC1 prom act	ELG1 genotox	SMN2 splice up	ELG1 repair inh	FLuc modulator
c1ccc(Nc2nnc(-c3cccc4ccccc34)o2)cc1	?	-5.0%	?	·	?	2.13µM*
O=C(COC(=O)c1cnccn1)Nc1ncc(C(F)(F)F)cc1Cl	·	·	-0.5%	·	0.0%	·
O=C(CN1CCCCCC1)Nc1ccccc1[N+](=O)[O-]	4.4%	2.3%	-2.1%	·	7.9%	2.4%
CCOC(=O)Cc1csc(NC(=O)c2ccoc2C)n1	27.8%	17.5%	14.6µM*	26.1%	?	?
Cc1cc(N2CCOCC2)nc2ccc(NC(=O)C3CCC(C)CC3)cc12 (configuration not stated)	5.4%	-7.3%	-2.2%	-15.9%	-1.7%	1.2%
COC(=O)COc1cc2ccccc2cc1C(=O)Nc1ccccc1	-0.5%	0.1%	3.1%	-31.3%	-8.2%	9.53µM*
Cc1ccc(NC(=O)c2cccc(N3CCCS3(=O)=O)c2)cc1C	·	·	·	·	·	19µM*
Cc1ccc2nc(SCC(=O)NCCCN3CCCC3=O)[nH]c2c1	0.2%	1.9%	0.7%	·	?	-6.8%
N/C(=N\OC(=O)Cc1cccs1)c1ccc(Br)cc1	15.9%	-1.7%	?	2.0%	?	19µM*
O=C(O)CCC(=O)Nc1ccccc1C(=O)NCCc1ccccc1	?	?	?	?	?	19µM*
CC(=O)Nc1ccc2nc(SCC(=O)Nc3ccc(N4CCOCC4)c(Cl)c3)sc2c1	?	?	0.0%	?	?	8.49µM*
Cc1[nH]n(-c2cccc(Cl)c2)c(=O)c1C=NCc1ccco1	1.12µM*	2µM*	9.2µM*	12.6µM*	?	1.51µM*
Cc1ccc(NC(=O)CSc2n[nH]c(-c3ccncc3)n2)c(C)c1	2.1%	-1.8%	4.3%	·	3.9%	-4.3%
Cc1ccc(S(=O)(=O)n2c(C)nc3ccccc32)cc1	2.7%	-5.8%	1.7%	·	-0.6%	1.6%
O=Cc1cn(-c2ccccc2)nc1-c1ccc(F)cc1	5.3%	21.8%	-5.8%	·	?	12µM*
